Bioassay records as filed in PubChem.
In the library only some 7.2% were active in any assay of this set; here they are far more common.
FMDV antiviral – antivirals against foot and mouth disease virus | hit rate 1.2% among 410,000 | Potency, µM (titrated, usually from 57.9 µM), for inactives: top-dose activity change, negative = inhibition, most hits filed as inhibitors | FMDV antiviral cell-based qHTS | AID 1159524; calls by dose curve; tested in HEK293T cells; also: read-out not given here; nearly all actives have a fitted effect of over 45% in size
HCV inh – HCV inhibition; hit rate 3.4% among 340,000; AID 651820; Potency, µM (series often up to 41.8 µM), for inactives: top-dose activity change, negative = inhibition, usual class: inhibitors; Huh7.5.1 HCVcc-Cre infection, luciferase reporter, 44 h
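Compounds are dispensed onto cells plated 4 h earlier at 1,000 per well, with HCVcc-Cre virus (about 0.5 moi) added next. Following 44 h of culture, luminescent signal is measured for 15 sec after 15 min with substrate at room temperature.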
MARV entry inh – Marburg virus entry inhibition; Marburg virus pseudotyped entry inhibition, cell reporter; Potency, µM (titrated, usually from 37.8 µM), for the others: at the top dose activity change, negative = inhibition, actives largely listed as inhibitors; hit rate 1.8% among 300,000; AID 540276; calls by dose curve; tested in HEK293 cells
Sm TGR block – S. mansoni TGR enzyme inhibition; hit rate 3% among 360,000; Q962Y6; purified TGR, DTNB reduction, TNB absorbance 405 nm; Potency, µM (top dose mostly 114 µM), inactives show at the top dose activity change, negative = inhibition, actives largely listed as inhibitors; also: nearly all actives have a fitted effect of over 60% in size
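First, TGR (20 nM dispensed) and NADPH were mixed with compound. Second, a 15 min room-temperature incubation followed. Third, further NADPH and then DTNB were added to start the reaction. Finally, TNB absorbance was monitored kinetically.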
Lassa entry inh – Lassa virus entry inhibition; hit rate 1.2% among 300,000; Potency, µM (highest dose often 37.9 µM), for the others: at the top dose activity change, negative = inhibition, hits mostly inhibitors; Lassa virus pseudotype entry inhibition, cell reporter; calls by dose curve; tested in HEK293 cells; also: nearly all actives have a fitted effect of over 50% in size
RE007 growth inh – less growth of the S. pombe RE007 Vpr strain | S. pombe RE007 Vpr strain, BacTiter-Glo ATP luminescence, 24 h | Potency, µM (titrated, usually from 92.2 µM), for inactives: top-dose activity change, negative = less growth, hits mostly inhibitors | hit rate 0.21% among 360,000; active = well fitted falling curve with a large enough effect; inconclusive = small, poorly fitted or top-dose-only effect; inactive = no such curve, though single readings can be large or run the other way; also: nearly all actives have a fitted effect of over 50% in size
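Fission yeast RE007 carrying one integrated HIV-1 vpr copy, seeded at OD 0.01 in PMG+AL medium with 23 nL pinned compound. Grown 24 h at 30 degrees; viability read by BacTiter-Glo luminescence after 5 min.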
Active calls of the source: *; [ ] = dose if it differs, or a comment. Unless noted, calls follow the shape of the dose curve; as a rule, active = well fitted curve in the direction sought with a large enough effect; inconclusive = small, poorly fitted or top-dose-only effect, or another doubt; inactive = no such curve, though single readings can be large; an effect the other way counts as inactive or inconclusive. % is scaled to controls: 0 for no effect and ±100 for the full control effect; potency is read from the fitted curve at half-maximal effect.

Screening O=C1NC(=O)c2cc(Nc3ccccc3)c(Nc3ccccc3)cc21 returned MARV entry inh 23.1µM* and Lassa entry inh inconclusive.
`COc1cc(Nc2nc3c(S(=O)(=O)c4cccc(Cl)c4)nnn3c3ccsc23)cc(OC)c1` gave FMDV antiviral inconclusive, Sm TGR block 11.2% and Lassa entry inh 13.0%[46.1 µM].
NC1=NC(=O)C(=Cc2ccccc2)S1 was read as FMDV antiviral 11.0%, HCV inh 2.1%, MARV entry inh 6.7%, Lassa entry inh 5.9%[46.1 µM] and RE007 growth inh 2.3%.
Screening O=C1c2cccnc2C(Nc2ccccc2Br)N1Cc1ccco1 (configuration not stated) returned FMDV antiviral -11.1%, HCV inh 0.8%, MARV entry inh 6.5%[46.1 µM], Sm TGR block 22.4µM*, Lassa entry inh 13.6%[46.1 µM] and RE007 growth inh 4.9%.
For O=S(=O)(NCC(c1cccs1)S(=O)(=O)c1ccccc1)c1ccc(F)cc1 (configuration not stated) the results were FMDV antiviral 34.6%, Sm TGR block 0.501µM* and Lassa entry inh -10.3%[46.1 µM].
For CC1(C)C(=O)Nc2ccccc2N1C(=O)Cn1ncc(Cl)c(Cl)c1=O the results were FMDV antiviral -21.7%, HCV inh inconclusive, Sm TGR block 10µM* and RE007 growth inh 5.3%.
Screening O=C(NC1CCCC1)c1ccc2c(c1)N(Cc1ccccc1)CCS2 returned FMDV antiviral 5.4%, HCV inh inconclusive, Sm TGR block 1.9% and RE007 growth inh 0.4%.
`CCN(CC)CCCNc1ccc(-c2nnc(-c3ccc(OCC(C)C)cc3)o2)cn1` gave FMDV antiviral 5.3%, HCV inh 8.91µM*, MARV entry inh -0.2%[46.1 µM], Sm TGR block 2.9%, Lassa entry inh 20.6%[46.1 µM] and RE007 growth inh 5.5%.
Screening CCCn1cc(S(=O)(=O)c2ccccc2)c(=O)c2cc(F)c(N3CCCCCC3)cc21 returned FMDV antiviral 0.0%, Sm TGR block 2.7% and Lassa entry inh inconclusive.
For CC1=C(c2ccc(C)c(C)c2)S(=O)(=O)N=C1N1CCC(C(=O)NCc2ccc(C)o2)CC1 the results were FMDV antiviral -4.6%, Sm TGR block -17.7% and Lassa entry inh 19.5%[46.1 µM].
`Cc1c(C(=O)NCc2cccc(F)c2)sc2ncnc(NCC3CCCO3)c12` (configuration not stated) gave FMDV antiviral -9.0%.
`CC(Sc1nc(-c2ccccc2)cc(C(F)(F)F)n1)C(=O)NCc1ccco1` (configuration not stated) gave FMDV antiviral -10.8%, HCV inh 11.2µM*, MARV entry inh inconclusive, Sm TGR block inconclusive, Lassa entry inh -8.5% and RE007 growth inh -20.5%.
For O=C1CCN(Cc2cccn2-c2ccccn2)CCN1Cc1ccccc1C(F)(F)F the results were FMDV antiviral 0.0%.
COc1ccc(C(=O)NNC2=CC(=O)CC(C)(C)C2)cc1 was read as FMDV antiviral -8.7%, HCV inh 1.2%, MARV entry inh 15.9%, Sm TGR block inconclusive, Lassa entry inh -0.6% and RE007 growth inh 3.1%.
For CN(C)c1ncnc2ccc(-c3cccc(C#N)c3)cc12 the results were FMDV antiviral -12.0%.
`COc1ccc(C)cc1NC1=C(Cl)C(=O)N(C2CCCCC2)C1=O` gave FMDV antiviral -24.3%, HCV inh -6.2%, MARV entry inh inconclusive, Sm TGR block 44.7µM*, Lassa entry inh -8.0% and RE007 growth inh -18.7%.
Cc1cccn2c(=O)c(C(=O)N3CCN(c4ccccc4)CC3)cnc12 was read as FMDV antiviral 7.7%, Sm TGR block 8.7% and Lassa entry inh -6.0%[46.1 µM].
NC1(C#Cc2ccc3oc(=O)c(-n4cc(C5(O)CCCCC5)nn4)cc3c2)CCCCC1 was read as FMDV antiviral 2.1%, HCV inh -0.4% and RE007 growth inh -8.6%.
Screening N#Cc1c2ccc(OCC(N)=O)cc2n2ccccc12 returned FMDV antiviral -7.7%, HCV inh 12.6µM*, Sm TGR block -5.4% and RE007 growth inh 11.1%.
`Cc1ccccc1C(=O)c1cccn1CC(=O)NCCC1=CCCCC1` gave FMDV antiviral 12.8%, HCV inh -6.3%, MARV entry inh -14.6%[46.1 µM], Sm TGR block 9.1%, Lassa entry inh -10.5% and RE007 growth inh 6.1%.
COc1cc2c(cc1NC(=O)Nc1ccccc1)oc1ccccc12 was read as FMDV antiviral inconclusive, HCV inh 5.01µM*, MARV entry inh -4.0%, Sm TGR block 13.3%, Lassa entry inh -18.8% and RE007 growth inh 59.9%.
CN(C)S(=O)(=O)N1CCCC(C(=O)c2ccc(-c3ccccc3)c(F)c2)C1 (configuration not stated) was read as FMDV antiviral -29.9%, HCV inh 22.4µM*, MARV entry inh inconclusive, Sm TGR block 13.9%, Lassa entry inh inconclusive and RE007 growth inh 2.0%.
COc1ccc(NC(=O)c2ccc(S(=O)(=O)N(C)c3ccccc3)cc2)cn1 was read as FMDV antiviral 17.8µM*, HCV inh inconclusive, Sm TGR block 2.4% and RE007 growth inh 13.2%.
For Cc1c(C(C)C)c(=O)n(-c2ccc(S(=O)(=O)NC3CCCCC3)cc2)n1C the results were FMDV antiviral -28.9%, HCV inh 5.01µM*, MARV entry inh inconclusive, Sm TGR block -10.0%, Lassa entry inh inconclusive and RE007 growth inh -11.0%.
Cc1ccc(C)c(N2CCN(S(=O)(=O)c3ccc(C(=O)N(C)C)s3)CC2)c1 was read as FMDV antiviral -4.8%, Sm TGR block 4.6% and Lassa entry inh inconclusive.
For O=C(NCc1ccco1)C1OCCc2ccccc21 (configuration not stated) the results were FMDV antiviral -7.1%, HCV inh 1.3%, MARV entry inh inconclusive, Sm TGR block 22.4µM*, Lassa entry inh 18.5% and RE007 growth inh 23.9%.
O=C1NC(=S)NC(=O)C1=Cc1c(Cl)cccc1Cl was read as FMDV antiviral 20µM*, HCV inh 10.5%, MARV entry inh 11.3%[46.1 µM], Lassa entry inh -0.1%[46.1 µM] and RE007 growth inh -9.6%.
COc1cc(O)oc1C=Nc1ccc(Cl)cc1 was read as FMDV antiviral -14.6%, HCV inh -2.4%, MARV entry inh 7.1%, Sm TGR block -10.1%, Lassa entry inh 2.5% and RE007 growth inh -4.1%.
Screening COc1ccc2[nH]c(=O)c(CN(Cc3ccco3)Cc3nnnn3Cc3ccccc3)cc2c1 returned FMDV antiviral -16.4%, HCV inh -7.7%, MARV entry inh -17.8%, Sm TGR block 35.5µM*, Lassa entry inh -13.1% and RE007 growth inh -8.9%.
For CCOC(=O)c1oc2cc(O)c(CC)cc2c(=O)c1-c1ccc2c(c1)OCCO2 the results were FMDV antiviral -18.6%, HCV inh inconclusive, Sm TGR block 5.3% and RE007 growth inh -12.4%.
